# Source: PubChem BioAssay (NCI)
# About 83,000 compounds went through this panel and 20% of them were active in at least one assay; those are over-represented in the sample as a whole.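 Single-dose data. Exposure time 48 hours. Values below 10 considered active.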 A number with no mark means an inactive call. The source made the active and inactive calls.
# Tests used:
# Experiment in all cases: NCI-60 one-dose screen, 48 h (100 = growth as untreated, 0 = no growth, -100 = all killed)
# Conditions in all cases: 10 µM unless noted
# [1] = tested on: NCI-H23 lung
# [2] = tested on: NCI-H226 lung
# [3] = tested on: NCI-H322M lung
# [4] = tested on: HOP-62 NSCLC
# [5] = tested on: NCI-H460 lung
# [6] = tested on: HOP-92 NSCLC
# [7] = tested on: NCI-H522 lung
# [8] = tested on: A549/ATCC NSCLC
# [9] = tested on: 786-0 renal
# [10] = tested on: COLO 205 colon
SMILES,growth [1],growth [2],growth [3],growth [4],growth [5],growth [6],growth [7],growth [8],growth [9],growth [10]
COc1ccc(C2C(C#N)=C(N)Oc3c2sc2c(Br)cccc32)cc1 (stereo not given),36.3%,49.2%,30%,23.7%,12.9%,47%,-6.29% (active),35.5%,29.6%,2.31% (active)
COc1ccc2nc3ccccc3c(NCc3ccccc3)c2c1,21.5%,34.4%,29.5%,33.6%,6.31% (active),-13.4% (active),34.6%,18.2%,22.3%,-19.1% (active)
COc1ccc(C2=NN(C(C)=O)C(c3ccc(Oc4ccnc5cc(Cl)ccc45)c(OC)c3)C2)cc1 (stereo not given),65.9%,-0.374% (active),26.7%,27.6%,30.7%,-1.54% (active),46.8%,44.6%,23.9%,47.7%
NS(=O)(=O)c1ccc(N/C=C/C(=O)c2cc3ccccc3oc2=O)cc1,88%,86.9%,92.9%,84.7%,96.8%,76.1%,96.3%,97.1%,96.1%,102%
Cc1cc2nc3c4ccccc4n(CCN(C)C)c3nc2cc1C,8.98% (active),11.3%,0.121% (active),2.09% (active),-32.7% (active),28.1%,-19.1% (active),-33.8% (active),23.2%,-29.8% (active)
COc1ccc(OC)c(Nc2nnc(-c3ccc(Cl)cc3)o2)c1,75%,93.8%,56.9%,46.7%,18.8%,100%,89.9%,44.7%,26.4%,99.1%
C=CC(=O)NCCOc1cccc(Nc2cc(NCCCNC(=O)C3CCC3)c(Br)cn2)c1,-25.8% (active),-14.1% (active),-6.07% (active),-22.4% (active),-18% (active),-28.5% (active),-19.3% (active),-16.7% (active),-35.7% (active),-42.7% (active)
Cc1[nH]c(C(=O)Nc2cccc(OC3CCNCC3)c2)c(Cl)c1Cl,75.3%,91.4%,84.8%,86.9%,77%,22.9%,99.2%,68.6%,63.8%,-35.3% (active)
CCCCC(=O)Nc1ncc(Cc2ccccc2Cl)s1,69.4%,63.4%,86.8%,42.7%,51%,51.3%,19.9%,40.9%,50%,37%
COc1cc2c(c(OC)c1OC)C(=O)CC(c1cccc(NC(=O)c3ccccc3Br)c1)O2 (stereo not given),98.4%,84.8%,96%,97.4%,90.4%,65.2%,66.7%,88.1%,103%,116%
C=C(CO)[C@@H]1CC[C@]2(COC3CCCCO3)CC[C@]3(C)[C@H](CC[C@@H]4[C@@]5(C)C=C(C=O)C(=O)C(C)(C)[C@@H]5CC[C@]43C)[C@@H]12 (stereo not given in full),-63.6% (active),-54.3% (active),-22.6% (active),-86.8% (active),-73.1% (active),-92.5% (active),-80.5% (active),-77.4% (active),-91.2% (active),-60.2% (active)
COc1ccc(C2=C/C(=C\c3ccc(Cl)cc3)C(=O)N2/N=C/c2ccc(Cl)cc2)cc1,103%,93.1%,89.7%,97.8%,106%,72.8%,73.9%,80.7%,103%,96.9%
CN1CCN(Cc2ccc(NC(=O)c3cncc(C#Cc4cncc5ncccc45)c3)cc2C(F)(F)F)CC1,15%,12.7%,18%,10.4%,-47.3% (active),-34.9% (active),19.7%,17.7%,38.3%,-23% (active)
COc1cc(C(=O)c2c(-c3ccccc3)oc3c(OC)cccc23)cc(OC)c1O,34%,-0.617% (active),56.2%,31.8%,3.99% (active),34.9%,13.1%,20.2%,33.4%,7.65% (active)
Brc1ccc(-c2cnc3nonc3n2)cc1,68%,100%,94%,105%,96.7%,86.9%,66%,91.9%,84.2%,71.3%
CCCCCn1sc(=O)n(Cc2ccc(CNC(=O)OCc3ccc4c(Cl)cc(Cl)c(O)c4n3)cc2)c1=O,73.2%,65.8%,55.7%,41.7%,27.1%,76.2%,66.1%,49.7%,61.2%,106%
COc1ccc(C2=Nc3c/c(=C\c4c(O)[nH]c5cc(Cl)ccc45)ccc3=N2)cc1,68.1%,84.1%,91.2%,77.3%,93.6%,77.9%,46%,74.9%,90.8%,3.61% (active)
C/C(=C(/c1ccc(Cl)cc1)c1ccc(OCCCN(C)C)cc1)c1ccc(Cl)cc1,91.2%,108%,85.9%,115%,72.7%,74.4%,99.7%,68.1%,86.8%,48.9%
Cc1nc2sc(C(=O)Nc3ccc(Cl)cc3)c(N)c2cc1C(O)c1ccccc1 (stereo not given),42.6%,57%,57.6%,45.1%,17.4%,44.8%,33.2%,42.1%,46.5%,29.6%
CCOC(=O)c1c2c(n3ccccc13)C(=O)c1ncccc1C2=O,4.7% (active),9.64% (active),11.4%,-11.7% (active),1.12% (active),28.4%,-22.2% (active),8.27% (active),2.37% (active),20.7%
C[Se]C(=O)CC1=C2C=C(F)C=CC2/C(=C\c2ccc(S(C)=O)cc2)C1C (stereo not given),13.5%,1.21% (active),14.1%,-24.3% (active),-1% (active),-41.4% (active),12.9%,-60.1% (active),3.8% (active),-17.4% (active)
Cn1cc(-c2nc(-c3c[nH]c4ccncc34)cs2)c2cc(Br)ccc21,-64.2% (active),0.662% (active),-93.1% (active),-69.7% (active),-71.4% (active),-91.9% (active),-70.8% (active),-70.3% (active),-78.5% (active),-71.1% (active)
C=CCN=C(N)SCCCCCCSC(N)=NCC=C,105%,97.1%,103%,75.1%,102%,63.3%,64.4%,86.8%,92.2%,86.4%
CCCCCSB(SCCCCC)c1ccccc1,99.9%,102%,103%,90%,112%,105%,88.3%,92.4%,103%,106%
O=C(/C=C/c1cccc(Cl)c1)c1cccc(OCCCCOc2cccc(C(=O)/C=C/c3cccc(Cl)c3)c2)c1,89.3%,99.7%,92.2%,107%,98.7%,78.6%,88.7%,85.4%,98.8%,76%
CC(C)(CO)N(CCO)CCO,97.3%,94%,95.4%,110%,110%,78.9%,95.9%,114%,102%,123%
COC1=CC(c2ccc[nH]2)=N/C1=C\c1[nH]c(C)c(CC(=O)OCc2ccccc2)c1C,6.16% (active),10.5%,25.9%,1.96% (active),7.86% (active),-16.8% (active),-33.4% (active),5.03% (active),-23.7% (active),-4.75% (active)
